Bioassay records: PubChem, The Scripps Research Institute Molecular Screening Center
Hits are enriched below; roughly 2.8% of the tested compounds scored in any of these assays.
pPAFAH FP inh: pPAFAH (human) enzyme inhibition. Q13093. recombinant pPAFAH, FP-rhodamine probe fluorescence polarization. inhibition, % at 3.39 µM. actives 1.5% (n = 330,000). AID 463082;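 active means inhibition above the mean inhibition across the screen plus 3 SD, cut at about 25% in these data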;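 further: inhibitors block binding of the rhodamine activity-based probe so polarization drops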
PAFAH2 inh: inhibitors of human PAFAH2. Q99487. recombinant PAFAH2, FP-rhodamine activity probe, fluorescence polarization. inhibition, % at 3.39 µM. actives 0.99% (n = 340,000). AID 492956;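 active means inhibition above the mean over all tested compounds plus 3 SD, cut at about 30% in these data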;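 further: inhibitors block probe labeling of enzyme so polarization drops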
PAFAH1B3 FP inh: inhibitors of human PAFAH1B3. inhibition, % at 3.39 µM. actives 0.28% (n = 340,000). Q15102. recombinant PAFAH1B3, FP-rhodamine probe, fluorescence polarization;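 active means inhibition above the screen-wide average of all tested compounds plus 3 SD, cut at about 25% in these data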
Target sequence (Q15102 whole entry, looked up): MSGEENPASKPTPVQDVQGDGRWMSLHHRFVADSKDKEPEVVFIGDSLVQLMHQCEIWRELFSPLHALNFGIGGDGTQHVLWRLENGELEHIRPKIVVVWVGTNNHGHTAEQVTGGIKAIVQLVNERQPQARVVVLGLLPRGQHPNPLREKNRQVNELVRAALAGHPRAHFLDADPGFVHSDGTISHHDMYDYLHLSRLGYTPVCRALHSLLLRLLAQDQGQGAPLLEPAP
DAGLB inhibitor: blocks human DAGLB lipase activity. HEK293T DAGLB membrane lysate, EnzChek fluorogenic substrate. inhibition, % at 5.17 µM. actives 0.059% (n = 340,000). AID 504411; in the data active means inhibition above about 34%
HTRA1 inhibitor: HTRA1 (human) protease inhibition; Q92743; recombinant HTRA1, FP-rhodamine activity-based probe, fluorescence polarization; inhibition, % at 5.96 µM; actives 0.5% (n = 340,000); AID 504803; in the data active means inhibition above about 36%
PAFAH1B2 FP inh: blocks human PAF acetylhydrolase 1b catalytic subunit 2; P68402; recombinant PAFAH1B2, FP-rhodamine activity probe, fluorescence polarization; inhibition, % at 3.39 µM; actives 1.2% (n = 340,000);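 active means inhibition above the mean of all tested compounds plus 3 SD, cut at about 24% in these data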
Target sequence (P68402 whole entry, looked up): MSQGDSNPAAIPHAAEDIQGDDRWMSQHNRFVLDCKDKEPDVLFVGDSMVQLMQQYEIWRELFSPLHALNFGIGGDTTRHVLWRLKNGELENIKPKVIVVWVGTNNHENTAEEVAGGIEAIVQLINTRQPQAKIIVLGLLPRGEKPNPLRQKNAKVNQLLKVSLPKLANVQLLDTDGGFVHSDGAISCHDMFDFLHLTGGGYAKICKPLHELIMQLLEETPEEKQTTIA
pPAFAH confirm: confirmation of human plasma PAF acetylhydrolase (pPAFAH) inhibitors. shares compounds with pPAFAH FP inh. recombinant pPAFAH, FP-Rh probe fluorescence polarization. inhibition, % at 3.39 µM. actives 72% (n = 2,300). AID 463230;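 active means mean inhibition of the triplicate above the hit cutoff set for the earlier primary screen, cut at about 25% in these data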
DAGLB confirm: DAGLB (human) inhibition, confirmation screen; shares compounds with DAGLB inhibitor; HEK293T DAGLB membrane lysate, EnzChek fluorogenic substrate; inhibition, % at 5.17 µM; actives 73% (n = 190); AID 504445;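 active means mean inhibition over triplicate wells above a set limit taken from the primary lipase screen, cut at about 34% in these data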
HTRA1 conf: confirmation of human HTRA1 inhibitors | shares compounds with HTRA1 inhibitor | recombinant HTRA1, FP-rhodamine activity-based probe, fluorescence polarization | actives 66% (n = 1,600) | AID 540248 | inhibition, % at 5.96 µM;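 active means mean inhibition over three repeats above a set limit taken from the earlier primary screen, cut at about 37% in these data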;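 further: inhibitors block probe binding so polarization drops and inhibition rises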
A number is an active result; - = inactive; . = no result shown.

SMILES | pPAFAH FP inh | PAFAH2 inh | PAFAH1B3 FP inh | DAGLB inhibitor | HTRA1 inhibitor | PAFAH1B2 FP inh | pPAFAH confirm | HTRA1 conf | others
O=C(c1ccc2[nH]c(=O)c(=O)[nH]c2c1)N1CCc2ccccc21 | - | - | - | - | - | - | . | .
O=[N+]([O-])c1ccc(N=Nc2c(Cl)cc(O)cc2Cl)cc1 | 46.4 | - | - | - | 67.0 | - | 39.2 | 72.8
C/C(=N\NC(=O)c1cc2ccccc2cc1O)c1ccccn1 | 47.6 | - | - | - | 51.7 | - | - | -
Cc1nnsc1C(=O)N/N=C/c1ccc2ccccc2c1O | 36 | - | - | - | 41 | - | 48 | 55
CCOc1cc(C(=O)OCC(=O)c2c(C)[nH]c3ccccc23)ccc1OCC(=O)N1CCOCC1 | - | - | - | - | - | - | . | .
N=C1CCC(=N)c2c1c(O)c1ccccc1c2O | 64 | 69 | 44 | - | 88 | 39 | 41 | 110
C/C(=N/NC(=O)c1cc2ccccc2cc1O)C1C(=O)c2ccccc2C1=O | 76.9 | 73.7 | 37.0 | - | 74.4 | 73.0 | 67.6 | 53.1
O=C1CN(N=Cc2ccco2)C(=O)N1 | . | - | - | - | - | - | . | .
Cc1ccc2cc(C=O)c(Cl)nc2c1 | - | - | - | - | - | - | . | .
CCCC(=O)NC(c1cccs1)c1cc([N+](=O)[O-])c2cccnc2c1O (stereo not given) | 68 | - | - | 35 | 36 | - | 73 | 51 | DAGLB confirm=-
COc1ccc(CCC(=O)N2CCCC(Nc3ccccc3)C2)cc1OC (stereo not given) | - | - | - | - | - | - | . | .
Cc1cc(C)c2c(c1)NC(C(=O)O)C1CC=CC21 (stereo not given) | 68 | 50 | - | - | 74 | - | 33 | 70
O=C(NCCN1CCNC1=O)C1CCC(=O)N(Cc2cccc(C(F)(F)F)c2)C1 (stereo not given) | - | - | - | - | - | - | . | .
CCn1ccnc1CN(C)C(=O)CCc1nnc(CCC2CCCCC2)o1 | - | - | - | - | - | - | . | .
O=C(/C(=N/N=C/c1ccc(O)c(O)c1O)c1ccccc1)c1ccccc1 | 79.7 | - | - | - | 79.3 | - | 84.6 | 74.1
COc1cccc2c1C(=O)c1c(O)c3c(c(O)c1C2=O)C[C@@](O)(C(=O)CO)C[C@@H]3O[C@H]1C[C@H](N)[C@H](O)[C@H](C)O1 | 58 | 46 | - | - | 63 | 41 | 45 | 67
Cc1ccc(S(=O)(=O)/N=C2\C=C(Nc3ccc(O)cc3)C(=O)c3ccccc32)cc1 | 38.3 | 35.1 | 60.9 | 45.6 | 87.8 | 26.9 | 33.4 | 77.5
O=c1c(-c2ccc([N+](=O)[O-])cc2)coc2c(O)c(O)ccc12 | 53.6 | - | - | - | 66.1 | - | 78.2 | 68.1
CCOC(=O)N1CCN(S(=O)(=O)c2ccc(C(=O)NNc3nc4ccc(Cl)cc4s3)cc2)CC1 | 38 | - | - | - | 51 | - | 39 | 78
O=C(CSc1n[nH]c(-c2ccccc2)n1)c1ccc(O)c(O)c1 | 42 | - | - | - | 72 | - | 68 | 66
COc1cc(N(C)C)ccc1C=c1c2ccccc2n2c1cc(-c1ccccc1)[n+]2C | . | - | - | - | - | - | . | .
Oc1ccc(/C=N/N=C(c2ccccc2)c2ccccc2)c(O)c1O | 58.5 | - | - | - | 66.2 | - | 82.8 | 66.9
Cc1ccc(/C=C/C(=O)c2ccccc(=O)c2O)c(C)c1 | 69.3 | - | - | - | 53.1 | - | - | 45.0
COc1cc(/C=C/C(=O)OCC(=O)Nc2cc(C)c(C)cc2[N+](=O)[O-])ccc1O | - | - | - | - | - | - | . | .
CC(=O)n1c(=O)oc2ccccc21 | - | - | - | - | - | - | . | .
SMILES | pPAFAH FP inh | PAFAH2 inh | PAFAH1B3 FP inh | DAGLB inhibitor | HTRA1 inhibitor | PAFAH1B2 FP inh | pPAFAH confirm | HTRA1 conf | others
O=C(NNS(=O)(=O)c1ccccc1[N+](=O)[O-])c1cc2ccccc2cc1O | - | - | - | - | - | - | . | .
N#Cc1ccc(C(=O)NCC(c2ccco2)N2CCCCC2)cc1 (stereo not given) | - | - | - | - | - | - | . | .
Cc1cc(SCC(=O)c2ccc(O)c(O)c2)nc2ccccc12 | 42 | 31 | - | - | 54 | - | 94 | 69
Oc1cccc(C=NCc2ccccc2)c1O | 57.4 | - | - | - | 54.7 | - | - | 62.2
Cc1cc(C)cc(NC(=O)COC(=O)CCC2CCCC2)c1 | - | - | - | - | - | - | . | .
CC(=O)c1cccc(CN2CCC(C(=O)Nc3cccc(-c4ccn[nH]4)c3)CC2)c1 | - | - | - | - | - | - | . | .
CCOc1ccc(N(CC(=O)N2CCCC2)S(=O)(=O)c2ccc(F)cc2)cc1 | - | - | - | - | - | - | . | .
Cc1ccc(C2C3=C(CC(C)(C)CC3=O)OC3=C2C(=O)CC(C)(C)C3)cc1 | - | - | - | - | - | - | . | .
Cc1c(C#N)c(N)nc2c3c(sc12)NC(=O)CC3c1ccc(Cl)cc1 (stereo not given) | - | - | - | - | - | - | . | .
CN(C)C(=S)Nc1cccc(-c2n[nH]c(=S)o2)c1 | - | - | - | - | - | - | . | .
CNc1ccc(Br)cc(C(=O)/C=C/c2ccc3c(c2)OCO3)c1=O | 45 | 31 | - | - | 44 | - | 28 | -
COc1ccccc1C=NN=C(N)C(N)=NN=Cc1ccccc1OC | . | - | - | - | - | - | . | .
CCCC#Cc1cnc2c(c1)C(=O)N([C@H](C)CO)C[C@H](C)[C@@H](CN(C)C(=O)CCN1CCCCC1)O2 | . | . | . | - | - | . | . | .
O=C(O)c1ccccc1C(=O)OCc1ccccc1 | - | - | - | - | - | - | . | .
Oc1c(Cl)cc(Cl)cc1/C=N/NC(=S)NC1CC2C=CC1C2 (stereo not given) | 36 | 68 | 26 | - | 52 | - | 34 | 54
O=[N+]([O-])c1cc(C(F)(F)F)cc([N+](=O)[O-])c1NN=C1CCCCC1 | 35 | - | - | - | 42 | - | - | -
O=C(COC(=O)/C=C/c1ccc(Cl)cc1)Nc1ccc2c(c1)OCCO2 | - | - | - | - | - | - | . | .
C/C(CC(=O)N1CCN(C=O)CC1)=N\NC(=O)c1cc2ccccc2cc1O | 54.0 | - | - | - | 39.2 | - | - | 36.8
